Test results from PubChem BioAssay (EPA / NIEHS).
Activity calls are given as the source filed them. Rule for the calls: active = hit-call score of the fitted dose curve at least 0.9, where 1 is the maximum; inactive = score below 0.9.

Tests used:
[1] = read-out: Transforming growth factor beta 1 (TGFb1), TGFB1 (gene 7040); assay: BSK_KF3CT_TGFb1: BioMAP Diversity Plus: KF3CT Assay for Transforming growth factor beta 1 (TGFb1) Biomarker Activity (AID 2283072); conditions: primary human keratinocytes with fibroblasts; actives raise or lower the signal
Method in brief: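 KF3CT co-culture (keratinocytes + fibroblasts), 24 h exposure → TGF-b1 ELISA → bidirectional fit, DMSO = baseline. Parallel SRB total-protein staining (0.1% SRB, 10% TCA fixation, 560 nm) for cytotoxicity.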

[2] = read-out: C-C motif chemokine 2 (Homo sapiens) (UniProt P13500); assay: BSK_KF3CT_MCP1: BioMAP Diversity Plus: KF3CT Assay for Monocyte Chemoattractant Protein 1 (MCP1/CCL2) Biomarker Activity (AID 2283073); conditions: primary human keratinocytes with fibroblasts; actives raise or lower the signal
Method in brief: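 KF3CT skin co-culture (keratinocytes/foreskin fibroblasts), 24 h post-dose; MCP-1 by ELISA; gain/loss of signal fit bidirectionally vs DMSO baseline.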

[3] = read-out: Matrix Metallopeptidase 9 (MMP9), MMP9 (gene 4318); assay: BSK_KF3CT_MMP9: BioMAP Diversity Plus: KF3CT Assay for Matrix Metallopeptidase 9 (MMP9) Biomarker Activity (AID 2283074); conditions: primary human keratinocytes with fibroblasts; actives raise or lower the signal
Method in brief: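 ELISA read-out of MMP-9 at 24 h post-dosing in a co-culture of human skin keratinocytes and foreskin fibroblasts. Gain or loss of signal was fitted in both directions against DMSO.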

[4] = read-out: CD40, CD40 (gene 958); assay: BSK_LPS_CD40: BioMAP Diversity Plus: LPS Assay for CD40 Biomarker Activity (AID 2283076); conditions: primary human HUVEC with PBMC; actives raise or lower the signal
Method in brief: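 ELISA readout of CD40 in HUVEC/PBMC co-culture (BSK_LPS system), 24 h post-dosing; bidirectional curve fit, DMSO baseline; parallel SRB total-protein staining for cytotoxicity.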

[5] = read-out: E-selectin (Homo sapiens) (UniProt P16581); assay: BSK_LPS_Eselectin: BioMAP Diversity Plus: LPS Assay for Eselectin Biomarker Activity (AID 2283077); conditions: primary human HUVEC with PBMC; actives raise or lower the signal
Method in brief: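 ELISA readout of E-selectin, 24 h post-dose, HUVEC + PBMC co-culture (LPS system). Gain or loss of signal vs DMSO baseline, bidirectional fit.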

[6] = read-out: Interleukin-8 (IL8), CXCL8 (gene 3576); assay: BSK_LPS_IL8: BioMAP Diversity Plus: LPS Assay for Interleukin-8 (IL8) Biomarker Activity (AID 2283078); conditions: primary human HUVEC with PBMC; actives raise or lower the signal
Method in brief: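 HUVEC + PBMC co-culture, LPS-activated; test chemicals dosed, IL-8 read by ELISA at 24 h. Bidirectional curve fit vs DMSO baseline (gain or loss of signal).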

[7] = BSK_LPS_SRB: Viability Assessment in the BioMAP Diversity Plus: LPS Assay (AID 2283079); conditions: primary human HUVEC with PBMC;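 note: total protein by sulforhodamine B absorbance as a cytotoxicity measure; measured one day after compound addition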
Method in brief: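 HUVEC + PBMC co-culture, LPS-stimulated; compound 24 h. 10% TCA fix, 0.1% SRB stain, A560. Bidirectional fit vs DMSO.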

[8] = read-out: Interleukin-1 alpha (IL1a), IL1A (gene 3552); assay: BSK_LPS_IL1a: BioMAP Diversity Plus: LPS Assay for Interleukin-1 alpha (IL1a) Biomarker Activity (AID 2283080); conditions: primary human HUVEC with PBMC; actives raise or lower the signal
Method in brief: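 HUVEC/PBMC co-culture, LPS system; 24 h after dosing; IL-1a by ELISA; gain or loss of signal fitted bidirectionally vs DMSO baseline.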

[9] = BSK_LPS_PGE2: BioMAP Diversity Plus: LPS Assay for Prostaglandin E2 (PGE2) Biomarker Activity (AID 2283082); conditions: primary human HUVEC with PBMC; actives raise or lower the signal
Method in brief: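 Compounds were added to the LPS co-culture of endothelium and PBMC, and PGE2 was measured by ELISA after 24 h. Responses in either direction were fitted with DMSO as baseline.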

[10] = read-out: Macrophage colony-stimulating factor (MCSF), CSF1 (gene 1435); assay: BSK_LPS_MCSF: BioMAP Diversity Plus: LPS Assay for Macrophage colony-stimulating factor (MCSF) Biomarker Activity (AID 2283083); conditions: primary human HUVEC with PBMC; actives raise or lower the signal
Method in brief: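 HUVEC + PBMC co-culture (human primary), 24 h post-dose; M-CSF by ELISA; gain/loss of signal fitted bidirectionally vs DMSO baseline.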

[11] = read-out: Tissue Factor, F3 (gene 2152); assay: BSK_LPS_TissueFactor: BioMAP Diversity Plus: LPS Assay for Tissue Factor Biomarker Activity (AID 2283084); conditions: primary human HUVEC with PBMC; actives raise or lower the signal
Method in brief: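 HUVEC/PBMC co-culture, LPS-activated; CD142 ELISA read 24 h post-dose; bidirectional curve fit vs DMSO negative control.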

[12] = read-out: Tumor necrosis factor (Homo sapiens) (UniProt P01375); assay: BSK_LPS_TNFa: BioMAP Diversity Plus: LPS Assay for Tumour Necrosis Factor alpha (TNFa) Biomarker Activity (AID 2283085); conditions: primary human HUVEC with PBMC; actives raise or lower the signal
Method in brief: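 Cells (umbilical vein endothelium plus peripheral blood mononuclear cells) were dosed with chemical, incubated 24 h, then TNFa was quantified by ELISA; values derive from bidirectional fitting with DMSO as baseline.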

[13] = read-out: Vascular cell adhesion molecule 1 (VCAM1), VCAM1 (gene 7412); assay: BSK_LPS_VCAM1: BioMAP Diversity Plus: LPS Assay for Vascular cell adhesion molecule 1 (VCAM1) Biomarker Activity (AID 2283086); conditions: primary human HUVEC with PBMC; actives raise or lower the signal
Method in brief: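 Cells are dosed in an LPS-stimulated endothelial/mononuclear co-culture and, after 24 h, VCAM-1 is quantified by ELISA. Activity in either direction is fitted relative to the DMSO negative control.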

[14] = read-out: CD38, CD38 (gene 952); assay: BSK_SAg_CD38: BioMAP Diversity Plus: SAg Assay for CD38 Biomarker Activity (AID 2283087); conditions: primary human HUVEC with PBMC; actives raise or lower the signal
Method in brief: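 CD38 quantified by ELISA (fluorescence) in a superantigen-activated endothelial cell–PBMC co-culture at 24 h post-dose. Activity fitted in both directions relative to DMSO; parallel SRB and Alamar Blue cytotoxicity read-outs.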

[15] = read-out: CD40, CD40 (gene 958); assay: BSK_SAg_CD40: BioMAP Diversity Plus: SAg Assay for CD40 Biomarker Activity (AID 2283088); conditions: primary human HUVEC with PBMC; actives raise or lower the signal
Method in brief: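 HUVEC/PBMC co-culture, 24 h post-dose; CD40 by ELISA, fluorescence intensity; bidirectional fit vs DMSO negative control.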

[16] = read-out: CD69, CD69 (gene 969); assay: BSK_SAg_CD69: BioMAP Diversity Plus: SAg Assay for CD69 Biomarker Activity (AID 2283089); conditions: primary human HUVEC with PBMC; actives raise or lower the signal
Method in brief: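 HUVEC co-cultured with PBMC were dosed with chemical, and CD69 was measured by ELISA with fluorescence read-out 24 h later. Bidirectional curve fitting used DMSO as negative control and activity baseline.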

[17] = read-out: Monocyte Chemoattractant Protein-1 (MCP1), CCL2 (gene 6347); assay: BSK_SAg_MCP1: BioMAP Diversity Plus: SAg Assay for Monocyte Chemoattractant Protein-1 (MCP1) Biomarker Activity (AID 2283090); conditions: primary human HUVEC with PBMC; actives raise or lower the signal
Method in brief: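 Values derive from bidirectional fitting of ELISA-measured MCP1 against DMSO controls. Readings were taken 24 h after dosing human vascular endothelial cells co-cultured with peripheral blood mononuclear cells under superantigen stimulation.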

[18] = read-out: E-selectin (Homo sapiens) (UniProt P16581); assay: BSK_SAg_Eselectin: BioMAP Diversity Plus: SAg Assay for Eselectin Biomarker Activity (AID 2283091); conditions: primary human HUVEC with PBMC; actives raise or lower the signal
Method in brief: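 E-selectin ELISA readout at 24 h post-dosing in human umbilical vein endothelial cell/PBMC co-culture; gain or loss of signal fitted relative to DMSO baseline.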

[19] = read-out: Monocyte Chemoattractant Protein-1 (MCP1), CCL2 (gene 6347); assay: BSK_LPS_MCP1: BioMAP Diversity Plus: LPS Assay for Monocyte Chemoattractant Protein-1 (MCP1) Biomarker Activity (AID 2283081); conditions: primary human HUVEC with PBMC; actives raise or lower the signal
Method in brief: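 ELISA read-out of MCP-1 after 24 h chemical dosing of a human umbilical vein endothelial cell/peripheral blood mononuclear cell co-culture stimulated with LPS. Gain or loss of signal fitted relative to DMSO controls.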

Measured: outcome

E-selectin (Homo sapiens), sequence (P16581 whole entry, looked up): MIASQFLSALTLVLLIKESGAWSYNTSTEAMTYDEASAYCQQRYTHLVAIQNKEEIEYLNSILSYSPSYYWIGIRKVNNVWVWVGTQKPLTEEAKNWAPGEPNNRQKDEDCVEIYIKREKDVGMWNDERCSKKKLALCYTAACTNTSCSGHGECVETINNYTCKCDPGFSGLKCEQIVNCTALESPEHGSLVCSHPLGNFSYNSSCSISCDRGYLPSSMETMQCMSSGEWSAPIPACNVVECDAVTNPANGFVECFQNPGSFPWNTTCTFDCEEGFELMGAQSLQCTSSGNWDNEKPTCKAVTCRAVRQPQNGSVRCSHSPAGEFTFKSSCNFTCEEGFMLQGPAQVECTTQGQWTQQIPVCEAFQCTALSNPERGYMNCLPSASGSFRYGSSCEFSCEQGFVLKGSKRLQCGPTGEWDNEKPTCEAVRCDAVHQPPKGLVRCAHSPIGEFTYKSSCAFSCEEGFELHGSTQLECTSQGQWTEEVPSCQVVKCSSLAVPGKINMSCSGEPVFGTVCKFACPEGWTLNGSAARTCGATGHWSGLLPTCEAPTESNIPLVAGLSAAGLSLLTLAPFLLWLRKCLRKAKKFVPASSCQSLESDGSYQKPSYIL
Tumor necrosis factor (Homo sapiens), sequence (P01375 whole entry, looked up): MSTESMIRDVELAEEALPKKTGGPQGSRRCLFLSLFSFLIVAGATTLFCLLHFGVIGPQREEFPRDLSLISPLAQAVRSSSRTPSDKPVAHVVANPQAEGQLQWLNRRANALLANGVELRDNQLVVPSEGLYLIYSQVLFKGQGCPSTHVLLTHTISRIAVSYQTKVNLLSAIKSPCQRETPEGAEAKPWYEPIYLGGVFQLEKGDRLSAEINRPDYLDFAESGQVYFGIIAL

O=[N+]([O-])C(CO)(CO)CO
not listed: [19]
inactive: all other assays above

CCCCCCCC=O
not listed: [10] | [12] | [19]
inactive: all other assays above

CCCc1cc(=O)[nH]c(=S)[nH]1
not listed: [10]
inactive: all other assays above
